Each structure is given as a SMILES string. Among all 330,000 compounds or so, about 960 (0.29%) were called active. This is one part of a sample in which actives are shown more often than they occur. Unmarked numbers belong to inactive results.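 The calls were made as follows: active = compounds whose signal lies at least 3.5 SD above the mean of all wells on their plate; inactive = the rest.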

The experiment in a line: small molecules increasing insulinoma cell replication – ATP luminescence, uHTS, primary screen (AID 2380).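 Also: 0% = DMSO-treated cells in low-serum medium and 100% = 10% serum control.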 As to conditions: MIN6 cells proliferation, ATPlite luminescence, 48 h; at 10 µM; hits give high values; 100% = growth in 10% serum; cells starved in 0.2% serum.
As to `CC(C)Cc1nc(Nc2ccc(S(=O)(=O)N3CCCC3)cc2)c2nnn(Cc3ccccc3)c2n1`, the proliferation was -0.74%.
Under `O=C(NNC(=S)NCc1ccccc1)c1ccc(OC(F)F)cc1` stands 0% (active).
`CC(C)Cc1oc(C(=O)O)cc1CN`: the proliferation is -3.33%.
Under `O=C(CN1CCN(c2ccc(Cl)cc2)CC1)NCc1cccs1` stands 0.22%; under `CN(Cc1ccc2nsnc2c1)Cc1nc(Cc2cccc(F)c2)no1`, -1.6%.
On to `COc1ccc(CCC(=O)c2ccc(OC)cc2)cc1`, for which the proliferation is 5.33% (active).
Turning to `Cc1cc(C(=O)NNC(=S)Nc2ccccc2C)cs1`, the proliferation is 0%.
Under `COCCNc1nc(-c2ccccc2)nc2c1oc1ccccc12` stands 6.28% (active); under `CCCOC1CCCN(Cc2cn(C)nc2-c2ccccc2F)C1` (stereo unspecified), 1.33%; under `COC(=O)c1ccc(C(NC(=O)OCc2ccccc2)/C(C)=C/[C@@H](C)C(=O)NCc2ccc(OC)c(OC)c2)cc1` (stereo partly specified), -1.99%.
Under `O=C(CN1CCN(c2ccc(Cl)cc2)CC1)c1ccccc1` stands -0.29%.
In the case of `CN1CCN(C2Cc3ccc(Cl)cc3Sc3ccc(F)cc32)CC1` (stereo unspecified) it was -4.32%; in that of `COc1ccccc1OCc1ccc(C(=O)N2CCN(C)CC2)o1`, 7.74% (active); in that of `CCC(C(=O)NC1CCCC1)N(C(=O)Cn1nnc(-c2ccc(C)o2)n1)c1ccc(OC)c(OC)c1` (stereo unspecified), 5.41%.
For the molecule `COc1ccc(CCn2c(=N)c(C(=O)NCc3ccco3)cc3c(=O)n4cccc(C)c4nc32)cc1`, the proliferation was 10.3% (active).
For the molecule `CC(=O)OC(C(=O)NC1CCCCC1)c1ccccc1` (stereo unspecified), the proliferation was 5.32% (active).
Under `CC(C)OCCCNC(=S)N1CCC(C(=O)c2ccc3c(c2)OCCO3)CC1` stands -1.17%; under `C/C(=N/Nc1ccc(Cl)cc1)c1cnnc(-c2ccccc2)n1`, -3.11%; under `CCOC(=O)c1c(N=CN(C)C)c(C#N)c2n1CCCC2`, 5.05%.
In the case of `CC1(C)O[C@@H]2[C@H](O1)[C@@H](CO)O[C@H]2n1c(N2CCCCC2)nc2c(N)ncnc21` it was 1.62%; in that of `CC(=O)c1ccc(S(=O)(=O)NCc2nnnn2-c2ccccc2)cc1`, 11.8% (active); in that of `CCOC(=O)C1(Cc2ccccc2C)CCCN(C(=O)CCc2c(C)noc2C)C1` (stereo unspecified), 0.64%.
With `COC(=O)Nc1sc2nc(C)cc(C)c2c1-n1cccc1`, the proliferation was 8.22% (active).
Consider `Cc1ccc(S(=O)(=O)N2CCN(C)CC2)cc1C(=O)NC1CCCCC1`, for which the proliferation is -0.96%.
In the case of `CC1(C)C2CC=C(/C=N/NC(=O)c3ccc(Cl)cc3)C1C2` (stereo unspecified) it was -2.07%; in that of `O=S(=O)(NCc1ccccn1)c1ccc(F)cc1`, 0.39%; in that of `Cc1cc(NC(=O)CSc2nc3ccccc3n2CC(C)C)no1`, 7.98% (active).
In the case of `CN1C(=O)[C@H]2[C@@H](C3CC3)N3C(=O)CN(Cc4ccccc4)C(=O)[C@@]3(C)[C@H]2C1=O` it was 3.27%; in that of `O=C(CN1CCN(c2ccc(F)cc2)CC1)Nc1cccc(C(F)(F)F)c1`, -3.27%; in that of `Cc1cc(C)c(S(=O)(=O)NCC2CCC(C(=O)NCc3ccc4c(c3)OCO4)CC2)c(C)c1` (stereo unspecified), -1.16%.
For `c1ccc(C[C@H]2CNCCN2CCC23CC4CC(CC(C4)C2)C3)cc1`, the proliferation was -8%.
Under `COc1ccc(N(CC(=O)N2CCOCC2)S(=O)(=O)c2ccccc2)cc1Cl` stands -0.37%.
In the case of `COc1ccc(NC(=O)CNc2cc(S(=O)(=O)N3CCOCC3)ccc2N2CCOCC2)c(OC)c1` it was -0.63%.
For the molecule `COc1ccc(N2CCN(C(CNS(=O)(=O)c3ccc(C)cc3)c3ccccc3)CC2)cc1` (stereo unspecified), the proliferation is -4.55%.
For `CCOC(=O)C1=C(CC)OC(N)=C(C#N)C1c1ccc(F)cc1F` (stereo unspecified), the proliferation is 9.9% (active).
Under `Cn1cc(-c2ccccc2)cc(C#N)c1=O` stands -2.8%; under `CC1CN(C(=O)CCC(=O)NCc2cccnc2)c2ccccc2O1` (stereo unspecified), -2.56%.
Under `CC(=O)CC(CC(=O)NC1CCCCC1)c1ccccc1` (stereo unspecified) stands 0.52%; under `CC(C)C(=O)Nc1c2c(nn1-c1ccccc1)CSC2`, 0.9%.
In the case of `CC(=O)Nc1ccc(NC(=O)C(C)OC(=O)c2ccccc2C(=O)c2ccc(Cl)c([N+](=O)[O-])c2)cc1` (stereo unspecified), the proliferation was -5.3%.
In the case of `CC1(C)Cc2c(sc(NC(=O)C(=O)NCC3CCCO3)c2C(=O)O)CO1` (stereo unspecified) it was -1.4%.
In the case of `CN1CCN(c2ccc(CNS(=O)(=O)c3cccc(F)c3)cc2)CC1`, the proliferation is -0.97%.
On to `CCn1c(SCC(=O)N/N=C/C=C/c2ccccc2[N+](=O)[O-])nnc1-c1ccccc1`, for which the proliferation is -1.08%.
Take `N#Cc1cccc(CN2CCC(=O)N([C@H](CO)c3ccccc3)CC2)c1`: the proliferation is 14.7% (active).
For the molecule `Cc1ccc(OCC(=O)NNC(=S)NCc2ccccc2)cc1`, the proliferation was 1.61%.
Under `CC1CCN(C(=O)CCc2nnc3ccc(NCc4ccco4)nn23)CC1` stands -1.78%.
Under `CCN1C(=O)[C@@H]2[C@@H](c3ccc(-c4ccccc4)cc3)N3CCCC[C@@]3(C(=O)OC)[C@@H]2C1=O` stands -7.4%; under `CN(CC(=O)Nc1c(Cl)cccc1Cl)C(=O)CC1OC(=O)c2ccccc21` (stereo unspecified), -1.95%; under `O=C(C1CCN(C2CCN(Cc3cccc4c3OCO4)CC2)CC1)N1CCOCC1`, 1.29%.
Under `Cc1ccc2c(c1)N(S(=O)(=O)c1cc(-c3cc(C)no3)ccc1C)CCO2` stands -6.66%; under `CCOC(=O)N1CCN(C(=O)c2cn(C)c3ccc(S(=O)(=O)N4CCCC4)cc3c2=O)CC1`, -0.22%.
`CCn1c(=O)cc(SCC(=O)NCc2ccc3c(c2)OCO3)c2ccccc21`: the proliferation was 0.19%.
Regarding `COc1ccc(N(CC(=O)Nc2cc(OC)ccc2OC)S(=O)(=O)c2c(C)noc2C)cc1`, the proliferation is -0.48%.
In the case of `NC(=O)C1CCN(C2OC(=O)c3ccccc32)CC1` (stereo unspecified) it was -1.61%; in that of `Cn1c(=O)c2c(ncn2CC(COCc2ccccc2Cl)OCc2ccccc2Cl)n(C)c1=O` (stereo unspecified), -1.81%; in that of `COCCCNC(=O)Cn1c(=O)n(Cc2ccccc2Cl)c(=O)c2cc(OC)c(OC)cc21`, -2.84%.
With `COc1ccc(-n2nnnc2CNC(=O)c2ccc3ccccc3c2)cc1`, the proliferation was -1.98%.
In the case of `Cc1scc(C(=O)NNC(=S)NCc2ccccc2)c1C` it was 0%; in that of `CN(C)c1nc(N)nc(Cn2nnc(-c3ccc(C(F)(F)F)cc3)n2)n1`, 1.04%.
Under `Cc1nn(C(C)C(=O)N2CCOCC2)c(=O)c2nn(-c3ccccc3)c(C)c12` (stereo unspecified) stands -0.46%.
In the case of `COc1ccc(-c2nnn(Cc3nc(N)nc(N4CCCCC4)n3)n2)cc1` it was 8.76% (active).

For the origin of these results see PubChem BioAssay AID2380 (Sanford-Burnham Center for Chemical Genomics, 2010).
